Measured values published in PubChem BioAssay.
The source made the active and inactive calls.

Key:
[1] = binders of probe aFSTL3 on microarray, primary screen, stem cell growth factor project, biochemical, small-molecule microarray, fluorescence 635/667 (AID 1064); conditions: higher = more signal;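 further: measures binding of the biotinylated anti-FSTL3 antibody to printed compounds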
[2] = binders from COS7 lysate, DM2A8 probe, primary screen, torsin A project, cell lysate, small-molecule microarray, fluorescence 635/667 (AID 1065); conditions: higher = more signal, COS7 lysate expressing mutant human TOR1A
[3] = binders of probe aFGF2 on microarray, primary screen, stem cell growth factor project, biochemical, small-molecule microarray, fluorescence 635/667 (AID 1067); conditions: higher = more signal;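 further: measures binding of biotinylated aFGF2 protein to printed compounds on slides; z-score merges feature fluorescence and signal-to-noise across triplicate slides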
[4] = binders of probe aFGF10 on microarray, primary screen, stem cell growth factor project, biochemical, small-molecule microarray, fluorescence 635/667 (AID 1071); conditions: higher = more signal;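 further: score merges 667 nm spot intensity and signal to noise from triplicate slides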
[5] = target: Neurogenic locus notch homolog protein 2 (Homo sapiens) (UniProt Q04721); test: Notch2 binders on small-molecule microarrays, primary screen, biochemical, small-molecule microarray, 635 nm fluorescence, stem cell growth factors (AID 1073); conditions: Notch2 binding, higher = more signal
[6] = target: Pro-neuregulin-1, membrane-bound isoform (Homo sapiens) (UniProt Q02297); test: NRG1 binders on small-molecule microarrays, primary screen, psychiatric disease protein project, biochemical, small-molecule microarray, fluorescence 635/667 (AID 1075); conditions: NRG1 binding, 635 nm fluorescence, higher = more signal;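 further: score combines 667 nm spot fluorescence with signal to noise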
Pro-neuregulin-1, membrane-bound isoform (Homo sapiens), sequence (Q02297 whole entry, looked up, the tested form may be a part, canonical isoform): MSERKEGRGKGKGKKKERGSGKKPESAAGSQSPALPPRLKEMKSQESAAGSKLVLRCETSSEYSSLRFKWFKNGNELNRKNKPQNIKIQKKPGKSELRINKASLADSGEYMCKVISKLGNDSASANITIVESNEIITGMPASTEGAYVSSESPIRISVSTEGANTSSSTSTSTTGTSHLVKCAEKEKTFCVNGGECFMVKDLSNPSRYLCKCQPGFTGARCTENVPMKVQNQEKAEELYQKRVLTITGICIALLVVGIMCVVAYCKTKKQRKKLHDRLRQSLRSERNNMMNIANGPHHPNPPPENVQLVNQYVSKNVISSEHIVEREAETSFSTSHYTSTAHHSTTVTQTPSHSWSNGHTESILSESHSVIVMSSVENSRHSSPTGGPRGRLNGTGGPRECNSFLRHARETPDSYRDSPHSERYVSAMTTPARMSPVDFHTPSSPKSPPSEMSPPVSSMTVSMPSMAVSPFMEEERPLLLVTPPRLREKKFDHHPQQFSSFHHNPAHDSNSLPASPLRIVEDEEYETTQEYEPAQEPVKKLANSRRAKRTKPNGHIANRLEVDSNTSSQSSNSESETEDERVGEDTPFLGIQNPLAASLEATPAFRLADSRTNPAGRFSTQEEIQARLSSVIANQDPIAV

[7] = system: Neuregulin-1 EGF-like domain; test: binders of neuregulin-1 EGF-like domain, primary screen, biochemical, small-molecule microarray, 635 nm fluorescence (AID 1081); conditions: small-molecule microarray binding, higher = more signal;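 further: binding of the protein to compounds printed on small-molecule microarray slides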
[8] = FRG1 promoter luciferase signal modulators, primary screen, FRG1 inhibition for FSHD, cell-based, C2C12 myotubes, firefly/Renilla luciferase, luminescence (AID 1084); conditions: higher = more signal, called active from +8 up or from −8 down
[9] = binders of probe aFST on microarray, primary screen, stem cell growth factor project, biochemical, small-molecule microarray, fluorescence 635/667 (AID 1086); conditions: higher = more signal;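 further: score merges 667 nm fluorescence with signal-to-noise of each printed compound spot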
[10] = binders of probe aHhip on microarray, primary screen, stem cell growth factor project, biochemical, small-molecule microarray, fluorescence 635/667 (AID 1087); conditions: higher = more signal;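 further: score merges spot fluorescence at 667nm with spot signal to noise ratio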
[11] = system: PRMT1 (protein arginine N-methyltransferase 1); test: PRMT1 binders on small-molecule microarrays, primary screen, biochemical, small-molecule microarray, 635 nm fluorescence (AID 1088); conditions: small-molecule microarray binding, higher = more signal;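 further: binding of Prmt1 protein to compounds spotted on small-molecule microarray slides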
[12] = yeast growth modulation, basal conditions, primary screen, YJM789 clinical isolate, OD600, 24 h (AID 1089);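 further: growth of clinical yeast isolate S. cerevisiae YJM 789 seeded 1000 cells per well; test concentration not given here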; conditions: S. cerevisiae YJM789 growth, higher = more signal, called active from +8 up or from −8 down
[13] = fission yeast growth modulation, primary screen, strain 972, OD600, 24 h, no modulator (AID 1090);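 further: basal condition with compound alone and no growth modifier present; test concentration not given here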; conditions: S. pombe 972 growth, higher = more signal, called active from +8 up or from −8 down
[14] = S. cerevisiae growth modulation with rapamycin, primary screen, strain BY4716, OD600, 96 h (AID 1091); conditions: higher = more signal, called active from +8 up or from −8 down; further: test concentration not given here
[15] = target: Torsin-1A-interacting protein 2 (Homo sapiens) (UniProt Q8NFQ8); test: LULL1 binders on small-molecule microarray, primary screen, cell lysate, human LULL1 lysate, 635/667 nm fluorescence (AID 1092); conditions: hLULL1 lysate binding, 635 nm fluorescence, higher = more signal;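 further: probe is lysate of COS7 cells overexpressing human LULL1; score merges per-feature 667 nm fluorescence with signal-to-noise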
Torsin-1A-interacting protein 2 (Homo sapiens), sequence (Q8NFQ8 whole entry, looked up): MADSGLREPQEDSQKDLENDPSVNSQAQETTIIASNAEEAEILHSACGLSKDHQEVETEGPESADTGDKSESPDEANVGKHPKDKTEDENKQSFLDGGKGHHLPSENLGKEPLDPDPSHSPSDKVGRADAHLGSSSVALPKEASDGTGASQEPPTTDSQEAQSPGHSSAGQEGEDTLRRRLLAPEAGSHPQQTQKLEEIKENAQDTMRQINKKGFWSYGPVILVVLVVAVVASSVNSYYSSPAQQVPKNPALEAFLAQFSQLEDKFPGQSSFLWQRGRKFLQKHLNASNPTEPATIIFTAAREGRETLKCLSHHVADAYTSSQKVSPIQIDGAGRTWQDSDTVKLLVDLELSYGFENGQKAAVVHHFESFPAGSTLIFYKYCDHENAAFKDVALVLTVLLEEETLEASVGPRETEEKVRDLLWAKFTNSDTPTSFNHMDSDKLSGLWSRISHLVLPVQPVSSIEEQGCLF

[16] = E. coli growth modulation, two-sided OD650, primary screen, E. coli filamentation project, strain DRC41, 24 h (AID 1093); conditions: OD650, 24 h, higher = more signal, called active from +8 up or from −8 down;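 further: MC1000 strain lacking acrAB efflux and sulA so SOS filamentation is blocked; test concentration not given here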
[17] = small-molecule microarray binders of probe aLefty2, primary screen, biochemical, biotinylated probe, 635/667 nm fluorescence (AID 1094); conditions: higher = more signal;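 further: score merges spot fluorescence near 667 nm with spot signal-to-noise ratio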
[18] = system: Noggin (protein binding on small-molecule microarray); test: Noggin binders on small-molecule microarray, primary screen, biochemical, 635/667 nm fluorescence (AID 1095); conditions: 635 nm fluorescence, higher = more signal;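 further: score merges 667 nm feature fluorescence with signal to noise over triplicate slides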
[19] = target: Neurogenic locus notch homolog protein 3 (Homo sapiens) (UniProt Q9UM47); test: NOTCH3 binders on small-molecule microarray, primary screen, biochemical, 635/667 nm fluorescence (AID 1096); conditions: NOTCH3 binding, 635 nm fluorescence, higher = more signal
Neurogenic locus notch homolog protein 3 (Homo sapiens), sequence (Q9UM47 whole entry, looked up): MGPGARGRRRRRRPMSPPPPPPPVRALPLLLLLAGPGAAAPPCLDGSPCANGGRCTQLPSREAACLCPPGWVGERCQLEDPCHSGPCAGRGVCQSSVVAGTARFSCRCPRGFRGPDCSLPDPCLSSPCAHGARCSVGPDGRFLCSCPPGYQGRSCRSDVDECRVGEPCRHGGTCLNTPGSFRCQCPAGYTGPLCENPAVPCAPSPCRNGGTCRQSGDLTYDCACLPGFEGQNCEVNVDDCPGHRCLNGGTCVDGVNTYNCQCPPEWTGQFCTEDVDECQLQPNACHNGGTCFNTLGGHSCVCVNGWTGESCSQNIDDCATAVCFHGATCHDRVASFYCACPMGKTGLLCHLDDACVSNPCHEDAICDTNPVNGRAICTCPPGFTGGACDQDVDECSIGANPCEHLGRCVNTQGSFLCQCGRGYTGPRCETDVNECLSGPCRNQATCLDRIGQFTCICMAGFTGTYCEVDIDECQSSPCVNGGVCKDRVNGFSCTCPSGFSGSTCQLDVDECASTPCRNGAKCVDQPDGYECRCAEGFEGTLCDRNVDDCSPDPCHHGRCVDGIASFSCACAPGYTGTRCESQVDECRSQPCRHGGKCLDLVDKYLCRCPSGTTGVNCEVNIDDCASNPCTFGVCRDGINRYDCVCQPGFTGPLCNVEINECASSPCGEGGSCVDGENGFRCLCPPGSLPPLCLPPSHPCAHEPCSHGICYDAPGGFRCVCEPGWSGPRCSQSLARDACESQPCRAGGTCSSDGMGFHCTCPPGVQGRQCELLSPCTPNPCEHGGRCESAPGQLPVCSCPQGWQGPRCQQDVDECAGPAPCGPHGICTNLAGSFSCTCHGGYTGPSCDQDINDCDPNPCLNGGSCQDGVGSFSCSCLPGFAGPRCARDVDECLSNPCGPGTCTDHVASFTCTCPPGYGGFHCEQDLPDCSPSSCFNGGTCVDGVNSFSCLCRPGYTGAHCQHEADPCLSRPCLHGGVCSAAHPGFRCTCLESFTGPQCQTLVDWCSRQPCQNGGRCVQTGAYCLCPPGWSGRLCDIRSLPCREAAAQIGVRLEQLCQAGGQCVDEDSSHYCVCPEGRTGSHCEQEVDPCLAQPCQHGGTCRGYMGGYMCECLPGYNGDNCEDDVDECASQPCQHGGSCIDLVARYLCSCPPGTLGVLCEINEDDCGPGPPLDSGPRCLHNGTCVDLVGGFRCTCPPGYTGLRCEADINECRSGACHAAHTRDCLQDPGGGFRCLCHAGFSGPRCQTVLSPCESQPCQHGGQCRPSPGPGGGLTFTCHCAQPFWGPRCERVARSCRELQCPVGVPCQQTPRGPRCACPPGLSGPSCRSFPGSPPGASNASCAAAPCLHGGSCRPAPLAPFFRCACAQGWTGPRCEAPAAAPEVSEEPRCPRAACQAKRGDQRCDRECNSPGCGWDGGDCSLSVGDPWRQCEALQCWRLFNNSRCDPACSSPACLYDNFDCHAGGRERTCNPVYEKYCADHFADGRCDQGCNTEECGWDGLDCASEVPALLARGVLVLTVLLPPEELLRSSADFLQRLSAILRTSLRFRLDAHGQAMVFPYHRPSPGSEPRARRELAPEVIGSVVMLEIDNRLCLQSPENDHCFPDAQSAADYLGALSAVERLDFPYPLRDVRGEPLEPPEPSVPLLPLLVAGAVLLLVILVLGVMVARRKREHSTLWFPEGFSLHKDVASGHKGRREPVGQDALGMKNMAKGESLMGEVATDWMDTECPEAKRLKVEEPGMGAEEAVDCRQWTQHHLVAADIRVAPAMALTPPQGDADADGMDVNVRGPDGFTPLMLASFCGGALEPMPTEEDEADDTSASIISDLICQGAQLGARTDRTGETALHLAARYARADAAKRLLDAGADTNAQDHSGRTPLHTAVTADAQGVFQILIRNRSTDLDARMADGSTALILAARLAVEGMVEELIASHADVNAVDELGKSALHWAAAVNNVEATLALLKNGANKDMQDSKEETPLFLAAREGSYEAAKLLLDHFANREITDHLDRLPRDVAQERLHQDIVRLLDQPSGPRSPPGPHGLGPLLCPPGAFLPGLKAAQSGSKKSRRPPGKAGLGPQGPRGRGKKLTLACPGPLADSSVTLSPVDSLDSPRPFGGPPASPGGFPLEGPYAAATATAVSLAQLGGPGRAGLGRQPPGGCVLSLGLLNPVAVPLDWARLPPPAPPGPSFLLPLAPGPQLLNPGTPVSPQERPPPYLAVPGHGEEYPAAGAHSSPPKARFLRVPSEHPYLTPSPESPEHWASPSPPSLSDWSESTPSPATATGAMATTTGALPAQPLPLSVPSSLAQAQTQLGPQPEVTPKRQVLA

[20] = small-molecule microarray binders of probe aEGFR, primary screen, biochemical, biotinylated probe, 635/667 nm fluorescence (AID 1097); conditions: higher = more signal;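 further: probe is a biotinylated anti-EGFR antibody binding compounds printed on slides; score combines fluorescence near 667 nm and signal to noise of each spot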

Row | Structure (SMILES) | composite z-score [1] | composite z-score [2] | composite z-score [3] | composite z-score [4] | composite z-score [5] | composite z-score [6] | composite z-score [7] | z-score [8] | composite z-score [9] | composite z-score [10] | composite z-score [11] | z-score [12] | z-score [13] | z-score [14] | composite z-score [15] | z-score [16] | composite z-score [17] | composite z-score [18] | composite z-score [19] | composite z-score [20]
1 | C=CC[C@@H]1C=C[C@H](ON=C(C)CCC(=O)OC[C@H]2O[C@H](C#Cc3ccccc3)C=C[C@@H]2Oc2ccc(C)cc2)[C@@H](CO)O1 | -0.566 | 0.692 | 0.0624 | 0.782 | 1.12 | 0.661 | 0.984 | -0.349 (inactive) | 0.203 | 0.0373 | 1.54 | 1.28 (inactive) | 0.275 (inactive) | 1.06 (inactive) | 2.2 | 0.943 (inactive) | -0.116 | 0.615 | 1.12 | 0.109
2 | CCc1cc2c(nc1CC)CCN(CCC(C)=NO[C@H](C)c1cn([C@@H]3COC[C@H]3O)nn1)C2 | -0.141 | -0.0699 | -0.0015 | 0.0444 | 0.199 | -0.174 | -0.365 | -0.0345 (inactive) | 0.224 | -0.0994 | -0.104 | 0.485 (inactive) | 0.308 (inactive) | 0.668 (inactive) | -0.179 | -0.216 (inactive) | -0.0936 | 0.0613 | 0.551 | 0.0004
3 | CO[C@H]1COC(=O)CC=C[C@@H](C)[C@H](NS(=O)(=O)c2ccc(C)cc2)COC(=O)CCC[C@@H]1C | -0.366 | 0.906 | -0.154 | 0.21 | 0.18 | -0.25 | 0.185 | 0.408 (inactive) | -0.225 | -0.635 | 1.1 | -0.419 (inactive) | 0.14 (inactive) | -0.726 (inactive) | -0.401 | -0.0537 (inactive) | -0.122 | 0.676 | 0.77 | -0.067
4 | CCOC(=O)[C@H](CC(C)C)NC(=O)CCC1CC(OC(=O)NCc2cccc3ccccc23)CC2(CCCC(COC(=O)NCc3cccc(C(F)(F)F)c3)O2)O1 (stereo not given in full) | -0.5 | 0.0221 | -0.125 | 0.469 | 0.611 | -0.0419 | 0.0188 | -1.03 (inactive) | -0.262 | 0.0749 | 0.221 | 0.533 (inactive) | 0.171 (inactive) | 0.289 (inactive) | 0.135 | 0.294 (inactive) | -0.251 | 0.582 | 0.359 | -0.137
5 | CCOC(=O)[C@H](CC(C)C)NC(=O)CCC1CC(OC(=O)NCCc2ccc(F)cc2)CC2(CCCC(COC(=O)NCCC(C)C)O2)O1 (stereo not given in full) | -0.44 | 0.289 | -0.083 | 0.297 | -0.383 | 0.797 | 0.98 | 1.25 (inactive) | -0.128 | 0.0722 | 0.201 | 0.0312 (inactive) | 1.12 (inactive) | 1.08 (inactive) | 1.51 | -0.917 (inactive) | -0.107 | 0.456 | -0.496 | -0.0778
6 | COCOc1ccc(Br)cc1C(=O)[C@@H]1O[C@H]1c1cccc(OC)c1 | -0.305 | -0.0196 | -0.122 | 0.204 | 0.333 | -0.268 | 0.287 | -0.0714 (inactive) | -0.0156 | -0.202 | -0.0021 | -1.33 (inactive) | -6.67 (inactive) | -0.822 (inactive) | 0.497 | 1.58 (inactive) | -0.142 | 0.455 | 0.257 | -0.112
7 | CC(C)(C)N1C(=O)[C@H]2[C@H]3[C@H](O)C=CC(=O)[C@@H]3CC[C@H]2C1=O | -0.623 | 0.0741 | -0.132 | 0.412 | 0.437 | -0.261 | 0.368 | -0.757 (inactive) | 0.229 | 0.0251 | -0.832 | 0.985 (inactive) | 0.632 (inactive) | 1.12 (inactive) | -0.117 | 0.208 (inactive) | -0.0258 | 0.891 | 0.604 | 0.0469
8 | COC(=O)CC=C[C@@H](C)[C@@H](C=NOC(C)CN1CCCc2nc(C)c(C)cc21)OC (stereo not given in full) | -0.111 | 0.382 | -0.121 | 0.354 | 0.401 | -0.171 | 0.375 | 0.422 (inactive) | 0.0017 | -0.0237 | 0.356 | 0.293 (inactive) | 0.245 (inactive) | 0.0448 (inactive) | 0.283 | -0.64 (inactive) | -0.165 | 0.541 | 0.625 | 0.0009
9 | COc1cccc([C@H]2Oc3ccc(OC)cc3C(=NO[C@@H](C)c3cn([C@H](CO)Cc4ccccc4)nn3)[C@@H]2O)c1 | -0.234 | -0.346 | -0.133 | 0.226 | -0.188 | 0.428 | -0.123 | 0.213 (inactive) | 0.105 | -0.134 | 0.0733 | 0.401 (inactive) | 0.0329 (inactive) | 0.0485 (inactive) | -0.123 | -0.486 (inactive) | -0.21 | -0.335 | -0.367 | -0.18
10 | O=c1n(Cc2cc3c(cc2Cl)OCO3)c(=O)n2n1CC[C@@H]1C(=NOC[C@@H](O)COCc3ccco3)[C@H]3O[C@H]3[C@@H](O)[C@@H]12 | -0.247 | 0.28 | -0.0878 | 0.217 | 0.169 | -0.112 | 0.0421 | 0.0388 (inactive) | -0.142 | 0.0398 | 0.101 | 1.52 (inactive) | 0.807 (inactive) | 1.24 (inactive) | 0.177 | 0.283 (inactive) | -0.286 | 0.323 | 0.667 | -0.0976
